Measured values published in PubChem BioAssay AID1259417 (TB Discovery Research, Infectious Disease Research Institute, 2018).
The whole screen tested about 1,100 compounds, of which about 760 (69%) were called active. No rule for the calls is given here. So high a share suggests a set chosen from earlier hits. The list shows a part of the results.

Assay: M. tuberculosis growth inhibition, HTS (AID 1259417);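 also: bacteria grown with compound for 5 days at 37 °C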
Settings: stronger effect = higher value, concentration not given here
[1] = M. tuberculosis DsRed fluorescence growth inhibition
[2] = M. tuberculosis growth inhibition

COc1ccccc1-c1nnc(Nc2nc3c(F)cccc3s2)o1
inhibition [1]: 30.8% (active) | inhibition [2]: 84.8%

Cc1ccc(C(=O)Nc2ccc([N+](=O)[O-])cc2C)cc1I
inhibition [1]: 97.4% (active) | inhibition [2]: 83.2%

O=C(Nc1nnc(-c2ccc3c(c2)CCCC3)o1)c1ccc([N+](=O)[O-])s1
inhibition [1]: 79% (active) | inhibition [2]: 93.9%

Cc1ccc(NC(=O)COc2ccc(-n3ccnc3)cc2)cc1Cl
inhibition [1]: -9.16% (inactive) | inhibition [2]: -12.4%

O=C(CCSc1ccccc1)Nc1nnc(-c2ccc3c(c2)CCCC3)o1
inhibition [1]: 20.9% (inactive) | inhibition [2]: 26.4%

O=S1(=O)C=C(Sc2nc3ccccc3s2)c2ccccc21
inhibition [1]: 100% (active) | inhibition [2]: 99.8%

Cc1ccccc1C(=O)Nc1sc(Cc2ccccc2)c(C)c1C(N)=O
inhibition [1]: -2.04% (inactive) | inhibition [2]: -9.31%

COc1ccc(C(=O)C(CN2CCCCC2)c2ccccc2)cc1 (stereo not given)
inhibition [1]: 31.4% (active) | inhibition [2]: 66.8%

CCc1ccc(OCC(=O)NNC(=O)c2cnccn2)c(Br)c1
inhibition [1]: 93.6% (active) | inhibition [2]: 95.4%

Cc1ccc(-c2nnc3sc(CCc4ccccc4)nn23)cc1
inhibition [1]: 100% (active) | inhibition [2]: 100%

CCn1cc(C(=O)O)c(=O)c2cc(F)c(N3CCNCC3)cc21
inhibition [1]: 96.6% (active) | inhibition [2]: 97%

O=c1nc2c(O)cccn2c2c1c(=O)[nH]c1ccccc12
inhibition [1]: -3.23% (inactive) | inhibition [2]: -27.6%

COC(=O)COc1cccc(NC(=O)c2ccc(Cl)cc2)c1
inhibition [1]: 50% (active) | inhibition [2]: 72.5%

c1ccc(CNc2nc(N3CCN(Cc4ccccc4)CC3)nc3ccccc23)cc1
inhibition [1]: -2.6% (inactive) | inhibition [2]: -0.535%

NC1CCN(c2nc3c(cc2F)c(=O)c(C(=O)O)cn3-c2ccc(F)cc2F)C1 (stereo not given)
inhibition [1]: 98.3% (active) | inhibition [2]: 98.4%

Cc1cc(OC(=O)C2CC2)c2c3c(c(=O)oc2c1)CCCC3
inhibition [1]: 22% (inactive) | inhibition [2]: 21.7%

Cc1ccc(C(=O)N2CCN(c3ccc(NC(=O)COc4c(C)cc(C)cc4Br)cc3)CC2)cc1
inhibition [1]: -0.254% (inactive) | inhibition [2]: -20.4%

COc1ccccc1-c1c(C)oc2cc(OCC(=O)OCc3ccccc3)ccc2c1=O
inhibition [1]: 28.7% (active) | inhibition [2]: 62.9%

Cc1cc2ncn(CCOc3ccc(Cl)cc3)c2cc1C
inhibition [1]: 88.3% (active) | inhibition [2]: 95.9%

O=C(CCOc1ccccc1)Nc1nnc(-c2cc(Cl)ccc2Cl)o1
inhibition [1]: 1.59% (inactive) | inhibition [2]: -1.65%

CCOC(=O)c1sc(NC(=O)NC2CCCCC2)cc1C
inhibition [1]: 100% (active) | inhibition [2]: 96.2%

Cc1cc(NS(=O)(=O)c2ccc(NC(=O)c3ccc(C(C)(C)C)cc3)cc2)no1
inhibition [1]: 19.1% (inactive) | inhibition [2]: 12.2%

O=C(C=Cc1cccs1)N1CCN(Cc2ccc3c(c2)OCO3)CC1
inhibition [1]: 99.4% (active) | inhibition [2]: 100%

O=C(CSc1ccc(Br)cc1)Nc1ccccc1F
inhibition [1]: 1.79% (active) | inhibition [2]: 46.4%

CCOC(=O)c1ccc(NC(=O)C=Cc2ccc([N+](=O)[O-])s2)cc1
inhibition [1]: 52.9% (active) | inhibition [2]: 80.2%

O=C(Nc1ccn(Cc2ccc(Cl)cc2)n1)c1ccc2c(c1)OCO2
inhibition [1]: 100% (active) | inhibition [2]: 99.3%

COC(=O)COc1ccc(NC(=O)c2ccc3c(c2)C(=O)N(C(C)(C)C)C3=O)cc1
inhibition [1]: 69.9% (active) | inhibition [2]: 88.2%

N#CCCN(Cc1ccccc1)C(=S)NC(=O)c1ccccc1
inhibition [1]: -2.05% (inactive) | inhibition [2]: 0.14%

CCCCOC(=O)COc1ccc2c(=O)c(Oc3ccc(OCC)cc3)c(C)oc2c1
inhibition [1]: 31.4% (active) | inhibition [2]: 83.7%

CCOC(=O)C(C)Sc1ncnc2c1nnn2Cc1ccc(F)cc1 (stereo not given)
inhibition [1]: 2.2% (inactive) | inhibition [2]: 19%

Oc1cccc2ccc(C=Cc3cccc(F)c3)nc12
inhibition [1]: 98.8% (active) | inhibition [2]: 99.7%

O=C(COc1ccc2c(-c3ccccc3)cc(=O)oc2c1)OC1CCCCC1
inhibition [1]: 11.7% (active) | inhibition [2]: 53.3%

OC(COc1ccc2ccccc2c1)CN1CCCN(CC(O)COc2ccc3ccccc3c2)CC1 (stereo not given)
inhibition [1]: 37.5% (active) | inhibition [2]: 79.7%

Cc1cc(=O)oc2cc(OCC(=O)OC3CCCCC3)ccc12
inhibition [1]: 36.4% (active) | inhibition [2]: 72.1%

O=C(CSc1nnc(CNc2cccc(Cl)c2)o1)OC1CCCCC1
inhibition [1]: 68.9% (active) | inhibition [2]: 81.6%

CCc1c(C)sc(NC(=O)c2ccc(Br)cc2)c1C(N)=O
inhibition [1]: 4.19% (inactive) | inhibition [2]: 7.97%

Cc1ccc(C)c(-c2cc(C(=O)Nc3nccs3)c3ccccc3n2)c1
inhibition [1]: -0.261% (inactive) | inhibition [2]: -26.2%

O=C(c1ccc(Cl)cc1)C1CCCN(Cc2cnn(-c3ccccc3)c2)C1 (stereo not given)
inhibition [1]: 1.81% (inactive) | inhibition [2]: -16.6%

Cc1cc(C)c(-n2c(O)c(/C=C3\C=CC=N3)c(=O)[nH]c2=O)c(C)c1
inhibition [1]: 97.7% (active) | inhibition [2]: 98.6%

O=C(c1cccs1)N(CCCn1ccnc1)c1nc2c(Cl)cccc2s1
inhibition [1]: 91.1% (active) | inhibition [2]: 98.4%

Cc1c(CNC(=O)c2cnn3c2NC(c2ccc(Br)cc2)CC3C(F)(F)F)cnn1C (stereo not given)
inhibition [1]: 57.6% (active) | inhibition [2]: 17.9%

CC(C)(C)C(=O)Nc1nnc(-c2cc(Cl)ccc2Cl)o1
inhibition [1]: 80.9% (active) | inhibition [2]: 86.9%

COC(=O)CSc1nc(N)c2c3c(sc2n1)CCCC3
inhibition [1]: 44.7% (active) | inhibition [2]: 75%

CCC(C)c1ccc(O)c(NC(=S)NC(=O)c2cccnc2)c1 (stereo not given)
inhibition [1]: 99.4% (active) | inhibition [2]: 99.7%

COc1ccc(CNC(=O)c2c(N)nc3sc4c(c3c2C(F)(F)F)CCC4)cc1
inhibition [1]: 4.42% (inactive) | inhibition [2]: -3.32%

COc1ccccc1C(=O)Nc1sc2c(c1C(=O)NCc1ccco1)CCC2
inhibition [1]: 3.89% (inactive) | inhibition [2]: -6.54%

O=C1c2cccc3cccc(c23)C(=O)N1CCN1CCN(CC(O)COc2ccccc2Cl)CC1 (stereo not given)
inhibition [1]: -4.11% (inactive) | inhibition [2]: -8.38%

COC(=O)C(C)Oc1ccc(-c2nccc(-c3cccs3)n2)cc1 (stereo not given)
inhibition [1]: 43.6% (active) | inhibition [2]: 69.4%

Cc1cc(NC(=O)CSc2nnnn2-c2ccccc2C)no1
inhibition [1]: 56.3% (active) | inhibition [2]: 88.3%

COC(=O)CSc1ccnc2cc(Cl)ccc12
inhibition [1]: 27% (active) | inhibition [2]: 74.4%

N#Cc1ccc(-c2ccc(OCC(=O)Nc3cccnc3)cc2)cc1
inhibition [1]: 43% (active) | inhibition [2]: 88.1%

O=C1N(Cc2ccccc2Cl)c2ccc(Br)cc2C1(O)c1c[nH]c2ccccc12 (stereo not given)
inhibition [1]: 10.6% (inactive) | inhibition [2]: -0.98%

O=C(COc1ccc(Cl)cc1)Nc1ccc(Cc2ccncc2)cc1
inhibition [1]: -0.257% (inactive) | inhibition [2]: -2.75%

O=C(c1cccs1)N(CCCn1ccnc1)c1nc2c(F)cc(F)cc2s1
inhibition [1]: 73.3% (active) | inhibition [2]: 81.6%

Cc1ccc(C(C)C)cc1OCCCCn1ccnc1
inhibition [1]: 100% (active) | inhibition [2]: 99.6%

O=C(Oc1cccc2cccnc12)c1ccc(S(=O)(=O)N2CCCCC2)cc1
inhibition [1]: 99.4% (active) | inhibition [2]: 100%

CC(=O)N(C)c1ccc(OCC(O)Cn2c3ccc(Cl)cc3c3cc(Cl)ccc32)cc1 (stereo not given)
inhibition [1]: 0.0147% (inactive) | inhibition [2]: -14.7%

O=C(CC12CC3CC(CC(C3)C1)C2)Nc1cccc(Cl)c1
inhibition [1]: 64.1% (active) | inhibition [2]: 34.5%

CC(C)OC(=O)CSc1nnc(-c2ccc(Cl)cc2Cl)o1
inhibition [1]: 73% (active) | inhibition [2]: 86.2%

O=C(Nc1nnc(-c2cc(Cl)ccc2Cl)o1)c1ccc(Cl)cc1Cl
inhibition [1]: 11.8% (inactive) | inhibition [2]: 9.57%

Cc1ccc2sc(NNC(=O)C3COc4ccccc4O3)nc2c1C (stereo not given)
inhibition [1]: -2.21% (inactive) | inhibition [2]: -8.62%

O=C(CCNc1cccc(Cl)c1)c1ccco1
inhibition [1]: 97.7% (active) | inhibition [2]: 96.8%

CCOc1ccc(C(=O)Nc2nnc(-c3ccccn3)o2)cc1
inhibition [1]: 3.93% (inactive) | inhibition [2]: -4.77%

CCOC(=O)C=CC(=O)Nc1nc(-c2ccccc2)cs1
inhibition [1]: 41.3% (active) | inhibition [2]: 56%

O=C(Nc1nnc(-c2ccc(F)cc2)o1)c1ccco1
inhibition [1]: 26% (inactive) | inhibition [2]: 16.6%

O=c1c2cccc3c2c(nn1CCN1CCCCC1)-c1ccccc1-3
inhibition [1]: -22.6% (active) | inhibition [2]: 56.2%

COc1ccc(Cc2nn3c(-c4ccccc4)nnc3s2)cc1
inhibition [1]: 100% (active) | inhibition [2]: 100%

CCCCNC(=O)COC(=O)c1cc(Br)ccc1Cl
inhibition [1]: 11.3% (active) | inhibition [2]: 63.4%

CCCCOc1cccc(C(=O)Nc2nnc(-c3ccc(C)cc3C)o2)c1
inhibition [1]: 92.2% (active) | inhibition [2]: 77.5%

O=C1C(Cl)=C(Nc2ccccc2O)C(=O)N1c1ccccc1
inhibition [1]: 96% (active) | inhibition [2]: 94.9%

CN1CCN(C(=S)NC(=O)c2ccc(-c3ccccc3)cc2)CC1
inhibition [1]: 0.913% (inactive) | inhibition [2]: -8%

CC(NC(=O)Nc1cccc(C(F)(F)F)c1)C1CC2CCC1C2 (stereo not given)
inhibition [1]: 98.8% (active) | inhibition [2]: 99.4%

COc1ccc(NC(=O)CC23CC4CC(CC(C4)C2)C3)cc1Cl
inhibition [1]: 97.4% (active) | inhibition [2]: 86.9%

CCOC(=O)COc1ccc(S(=O)(=O)Nc2cccc(Cl)c2C)cc1
inhibition [1]: 14.4% (active) | inhibition [2]: 55.5%

Cc1cccc(NC(=S)NCCN2CCN(c3ccc(F)c(Cl)c3)CC2)c1C
inhibition [1]: 9.39% (inactive) | inhibition [2]: -14%

COc1ccccc1-c1cnn2c(Nc3cccc(Cl)c3)cc(C)nc12
inhibition [1]: 32.5% (active) | inhibition [2]: 72.2%

Cc1ccc(-c2nn(-c3ccccc3)cc2CNCc2ccccc2)cc1
inhibition [1]: 33.4% (active) | inhibition [2]: 66.5%

CN(C)c1ccc(CNC23CC4CC(CC(C4)C2)C3)cc1
inhibition [1]: 98.9% (active) | inhibition [2]: 95.5%

CC(C)(C)c1ccc(C(=O)Nc2nnc(-c3ccco3)o2)cc1
inhibition [1]: 88.2% (active) | inhibition [2]: 89.7%

CCOC(=O)COc1cc2oc(=O)cc(CC)c2cc1Cl
inhibition [1]: 6.17% (inactive) | inhibition [2]: 26.9%

Cn1c(COc2cccc3ccccc23)nnc1SCC(=O)OC1CCCCC1
inhibition [1]: 76.6% (active) | inhibition [2]: 92.4%

COCCn1nnnc1C(c1cc2cc(OC)ccc2[nH]c1=O)N1CCC(Cc2ccccc2)CC1 (stereo not given)
inhibition [1]: 6.25% (inactive) | inhibition [2]: -12.1%

CCOc1cccc(C(=O)Nc2sc3c(c2C(N)=O)CCC3)c1
inhibition [1]: -0.558% (inactive) | inhibition [2]: -34.5%

CCCC(=O)Nc1nnc(-c2cc(C)ccc2C)o1
inhibition [1]: 10.9% (active) | inhibition [2]: 48.8%

Cc1cccc(N2CCN(C3=NC(=O)C(=C4CCCCC4)S3)CC2)c1
inhibition [1]: 84.8% (active) | inhibition [2]: 77.9%

CC(=O)Oc1cc2c(cc1Cl)C1(CC(c3ccccc3Cl)O2)CC(C)(C)NC(=S)N1 (stereo not given)
inhibition [1]: -2.34% (inactive) | inhibition [2]: -4.82%

CC(C)(C)c1ccc(Cn2cnc([N+](=O)[O-])n2)cc1
inhibition [1]: 98.3% (active) | inhibition [2]: 96.6%

O=C(CSc1nnc(-c2cccnc2)o1)N1CCC(Cc2ccccc2)CC1
inhibition [1]: 95.4% (active) | inhibition [2]: 86.2%

Cc1cc(C)n(C(=O)c2ccc([N+](=O)[O-])cc2[N+](=O)[O-])n1
inhibition [1]: 0.918% (inactive) | inhibition [2]: -7.93%

CCCn1c(CNc2ccccc2O)nc2ccccc21
inhibition [1]: 99.4% (active) | inhibition [2]: 100%
